Reference: paper PMC7826789 (International Journal of Molecular Sciences, 2021)

The molecules below were run on KIT.

| SMILES | Kinases covered |
| --- | --- |
| Cl.O=C(Nc1ccc(Oc2ccc3[nH]c(NC(=O)c4ccco4)nc3c2)cc1)Nc1cc(C(F)(F)F)ccc1F [GW683134A] | KIT |
| COc1cc2nccc(Nc3ccc(OCc4ccc(NC(C)=O)cc4)cc3)c2cc1OC [GW440135] | KIT |
| CCS(=O)(=O)c1ccc(OC)c(Nc2ncc(-c3cccc(F)c3)o2)c1 [GW621970X] | KIT |
| Nc1n[nH]c2ncc(-c3ccccc3)cc12 [SB-517081] | KIT |
| Nc1ncnc2occ(-c3ccc(NC(=O)Nc4cc(C(F)(F)F)ccc4F)cc3)c12 [GW770249X] | KIT |
| O=C(Nc1ccccc1)Nc1cccc(Oc2ccc3nccn3n2)c1 [TPKI-39] | KIT |
| C/C(Nc1ccc(S(N)(=O)=O)cc1)=C1/C(=O)Nc2ccccc21 [GW335962X] | KIT |
| Cn1ccc2ncnc(Oc3ccc(NC(=O)Nc4ccccc4)cc3)c21 [TPKI-69] | KIT |
| CCS(=O)(=O)c1ccc(OC)c(Nc2ncc(-c3cccc(OC)c3)o2)c1 [GW580509X] | KIT |

These molecules were tested on LRRK2.

| SMILES | Kinases covered |
| --- | --- |
| CNc1nc(Nc2ccc(C(=O)N3CCOCC3)cc2OC)ncc1Cl [HG-10-102-01] | LRRK2 |
| CNc1nc(Nc2ccc(C(=O)N3CCOCC3)cc2OC)nc2[nH]cc(Cl)c12 [JH-II-127] | LRRK2 |
| O=C(Nc1cccnc1)c1cc(-c2ccnc(F)c2)ccc1OCc1ccccc1 [GSK2578215] | LRRK2 |
| C[C@@H]1CCNC(=O)c2cc3ccc(C(=O)Nc4nc5ccccc5n4CCCN(C)C)cc3n21 [BI00645435] | LRRK2 |
